From PubChem BioAssay (NCATS)
Where “and” joins values, the source holds several entries; their conditions need not be identical. Equal values may be shown once. Results filed as inconclusive are left out. Entries that show only a call come without a potency. More than one record can exist for a structure, and the calls need not agree. Calls of active or inactive are those of the source. Calls follow the shape of the dose curve; as a rule, active = well fitted curve in the direction sought with a large enough effect; inconclusive = small, poorly fitted or top-dose-only effect, or another doubt; inactive = no such curve, though single readings can be large; an effect the other way counts as inactive or inconclusive.

Columns and labels:
MKL-1 = assay: qHTS assay to identify novel small-molecules to repurpose for Merkel cell carcinoma treatment (AID 1296009); settings: MCC and control cell lines, CellTiter-Glo viability, 72 h; series mostly up to 46 µM; also: nearly all actives have a fitted effect of over 60% in size; also: potency is read from the fitted curve at half-maximal effect
Outline: (§1)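 Viability readout: ATP luminescence (CellTiter-Glo) after 72 hr drug exposure at 37 degree celsius. Dose-response format was 8 points for NPC and 11 points for MIPE; data normalized to in-plate controls.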

MKL-2 = assay: as above; settings: MCC and control cell lines, CellTiter-Glo viability, 72 h; series mostly up to 46 µM
Outline: as §1

NIH3T3 = assay: as above; settings: MCC and control cell lines, CellTiter-Glo viability, 72 h; at 44.8 µM (top of the series) unless noted
Outline: as §1

UISO = assay: as above; settings: MCC and control cell lines, CellTiter-Glo viability, 72 h; series mostly up to 46 µM
Outline: as §1

WaGa = assay: as above; settings: MCC and control cell lines, CellTiter-Glo viability, 72 h; series mostly up to 46 µM
Outline: as §1

CAOV3 = assay: Primary qHTS to identify gynecologic anti-cancer compounds using libraries of approved drugs and bioactive compounds (AID 1345084); settings: Gynecologic cancer cell panel viability, ATPlite luminescence, 48 h; series mostly up to 57.5 µM; also: nearly all actives have a fitted effect of over 55% in size
Outline: (§2)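 48 h compound exposure at 37 C, 5% CO2; five-point qHTS. ATPlite luminescence readout of cell ATP.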

CASKI = assay: as above; settings: Gynecologic cancer cell panel viability, ATPlite luminescence, 48 h; series mostly up to 57.5 µM
Outline: as §2

Es-2 = assay: as above; settings: Gynecologic cancer cell panel viability, ATPlite luminescence, 48 h; series mostly up to 57.5 µM
Outline: as §2

Hek293T = assay: as above; settings: Gynecologic cancer cell panel viability, ATPlite luminescence, 48 h, control line for the selectivity index; series mostly up to 57.5 µM
Outline: as §2

JEG-3 = assay: as above; settings: Gynecologic cancer cell panel viability, ATPlite luminescence, 48 h; series mostly up to 57.5 µM
Outline: as §2

OV90 = assay: as above; settings: Gynecologic cancer cell panel viability, ATPlite luminescence, 48 h; series mostly up to 57.5 µM
Outline: as §2

PA-1 = assay: as above; settings: Gynecologic cancer cell panel viability, ATPlite luminescence, 48 h; series mostly up to 57.5 µM
Outline: as §2

SKOV3 = assay: as above; settings: Gynecologic cancer cell panel viability, ATPlite luminescence, 48 h; series mostly up to 57.5 µM
Outline: as §2

Tov-21-G = assay: as above; settings: Gynecologic cancer cell panel viability, ATPlite luminescence, 48 h; series mostly up to 57.5 µM
Outline: as §2

Tov112D = assay: as above; settings: Gynecologic cancer cell panel viability, ATPlite luminescence, 48 h; series mostly up to 57.5 µM
Outline: as §2

[1] = Drug repurposing screens with cells derived from glioblastoma tumor samples (AID 1345199); settings: GBM patient neurospheres viability, ATP luminescence, 48 h; also: nearly all actives have a fitted effect of over 40% in size
Outline: (§3)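 Primary testing used CD133+ neurospheres from four GBM patients, seven concentrations, 48 h exposure and ATP-based viability; confirmation added three slower-growing patient lines.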

C33A = assay: Primary qHTS to identify gynecologic anti-cancer compounds using libraries of approved drugs and bioactive compounds (AID 1345084); settings: Gynecologic cancer cell panel viability, ATPlite luminescence, 48 h; series mostly up to 57.5 µM; also: nearly all actives have a fitted effect of over 55% in size
Outline: as §2

HeLa = assay: as above; settings: Gynecologic cancer cell panel viability, ATPlite luminescence, 48 h; series mostly up to 57.5 µM
Outline: as §2

astro = assay: Drug repurposing screens with cells derived from glioblastoma tumor samples (AID 1345199); settings: viability, ATP luminescence, 48 h; series mostly up to 45.9 µM; also: nearly all actives have a fitted effect of over 40% in size
Outline: as §3

[2] = qHTS assay to identify inhibitors of the type 1 interferon - major histocompatibility complex class I in skeletal muscle: Counter screen cell viability and HiBit confirmation (AID 1347412); settings: iHSKM muscle cells + IFN-b, HiBiT or CellTiter-Glo, 24 h, at 45.9 µM (top of the series); also: nearly all actives have a fitted effect of over 60% in size
Outline: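 Luminescence read-out: Nano-Glo HiBiT lytic signal from C-terminally HiBiT-tagged HLA-B in CRISPR-edited human myoblasts, plus CellTiter Glo ATP as viability counter screen. IFN-beta 4.0 ng/ml; 24 hrs treatment at 37 C, 5% CO2.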

[3] = at 45.9 µM (top of the series), tumour line B
[4] = at 45.9 µM (top of the series), tumour line D
[5] = at 46 µM (top of the series), tumour line A
[6] = at 46.1 µM (top of the series), tumour line C

Cc1cc(NS(=O)(=O)c2ccc(N)cc2)no1
Potency (MKL-1): inactive
Potency (MKL-2): inactive
outcome (NIH3T3): inactive
Potency (UISO): inactive
Potency (WaGa): inactive
Potency (CAOV3): inactive
Potency (CASKI): inactive
Potency (Es-2): inactive
Potency (Hek293T): inactive
Potency (JEG-3): inactive
Potency (OV90): inactive
Potency (PA-1): inactive
Potency (SKOV3): inactive
Potency (Tov-21-G): inactive
Potency (Tov112D): inactive
activity, negative = cell killing [1, 3]: 0.277% (inactive)
activity, negative = cell killing [1, 4]: -26.8% (inactive)
activity, negative = cell killing [1, 5]: -6.57% (inactive)
activity, negative = cell killing [1, 6]: 7.15% (inactive)

O=S(=O)(O)CCS
Potency (MKL-1): inactive
Potency (MKL-2): inactive
Potency (UISO): inactive
Potency (WaGa): inactive
Potency (C33A): inactive
Potency (CAOV3): inactive
Potency (CASKI): inactive
Potency (Es-2): inactive
Potency (HeLa): inactive
Potency (Hek293T): inactive
Potency (JEG-3): inactive
Potency (OV90): inactive
Potency (PA-1): inactive
Potency (SKOV3): inactive
Potency (Tov-21-G): inactive
Potency (Tov112D): inactive
activity, negative = cell killing [1, 3]: -4.82% (inactive)
activity, negative = cell killing [1, 4]: -6.41% (inactive)
activity, negative = cell killing [1, 5]: -21.8% (inactive)
activity, negative = cell killing [1, 6]: -18% (inactive)
Potency (astro): inactive

C[C@@H](NCCCc1cccc(C(F)(F)F)c1)c1cccc2ccccc12
Potency (MKL-1): inactive
Potency (MKL-2): inactive
outcome (NIH3T3): inactive
Potency (UISO): inactive
Potency (JEG-3): inactive
Potency (Tov-21-G): inactive
Potency (Tov112D): inactive
activity change, negative = inhibition ([2]; HiBiT): 14% (inactive)
activity change, negative = inhibition ([2]; Viability): -23.6% (inactive)

O=S(=O)(c1cccc2cnccc12)N1CCCNCC1
Potency (MKL-1): inactive
Potency (MKL-2): inactive
Potency (UISO): inactive
Potency (WaGa): inactive
Potency (C33A): inactive
Potency (CAOV3): inactive
Potency (CASKI): inactive
Potency (Es-2): inactive
Potency (HeLa): inactive
Potency (Hek293T): inactive
Potency (JEG-3): inactive
Potency (OV90): inactive
Potency (PA-1): inactive
Potency (SKOV3): inactive
Potency (Tov-21-G): inactive
Potency (Tov112D): inactive
activity, negative = cell killing [1, 3]: -0.368% (inactive)
activity, negative = cell killing [1, 4]: -10.7% (inactive)
activity, negative = cell killing [1, 5]: -20.9% (inactive)
activity, negative = cell killing [1, 6]: -21.1% (inactive)

COc1cnc(NS(=O)(=O)c2ccc(N)cc2)nc1
Potency (MKL-1): inactive
Potency (MKL-2): inactive
Potency (UISO): inactive
Potency (WaGa): inactive and 13.2 µM (active)
Potency (C33A): inactive
Potency (CAOV3): inactive
Potency (CASKI): inactive
Potency (Es-2): inactive
Potency (HeLa): inactive
Potency (Hek293T): inactive
Potency (JEG-3): inactive
Potency (OV90): inactive
Potency (PA-1): inactive
Potency (SKOV3): inactive
Potency (Tov-21-G): inactive
Potency (Tov112D): inactive
activity, negative = cell killing ([1]; at 20 µM (top of the series), tumour line C): -10.8% (inactive)
activity, negative = cell killing ([1]; at 21.2 µM (top of the series), tumour line B): -19.1% (inactive)
activity, negative = cell killing ([1]; at 21.2 µM (top of the series), tumour line D): -2.41% (inactive)
activity, negative = cell killing ([1]; at 21.3 µM (top of the series), tumour line A): -32% (inactive)
Potency (astro): inactive

Nc1nc(N)nc(-c2cc(Cl)ccc2Cl)n1
Potency (MKL-1): inactive
Potency (MKL-2): inactive
Potency (UISO): inactive
Potency (WaGa): inactive
Potency (C33A): inactive
Potency (CAOV3): inactive
Potency (CASKI): inactive
Potency (Es-2): inactive
Potency (HeLa): inactive
Potency (Hek293T): inactive
Potency (JEG-3): inactive
Potency (OV90): inactive
Potency (PA-1): inactive
Potency (SKOV3): inactive
Potency (Tov-21-G): inactive
Potency (Tov112D): inactive
activity, negative = cell killing [1, 3]: 1.99% (inactive)
activity, negative = cell killing [1, 4]: 7.54% (inactive)
activity, negative = cell killing [1, 6]: 13.1% (inactive)
Potency (astro): inactive
